Reference: ChEMBL document CHEMBL3988442, “University of Dundee, Small-Polar-MMV Screening Library” (2021)
The campaign covered roughly 69,000 compounds. About 950 (1.4%) showed an effect of 50% or more. Shown is part of a subset that was picked to be rich in strong results.

test system: Mycobacterium tuberculosis; assay: Cornell M. t heat shock assay; format: functional, organism-based; parameters: dose or concentration left out as unconfirmed; further: in the data most compounds retested in dose-response had high values

Compound | Percent Effect [%]
Clc1ccc2cccnc2c1CN1CCCCC1Cn1cncn1 (configuration not stated) | 36.55
COCC1CN(CC2CC2)Cc2nn(CC3CC3)cc21.O=C(O)C(F)(F)F (configuration not stated) | -19.88
CN(Cc1cccc(F)c1)C(=O)CS(=O)(=O)Cc1ccc(Cl)c(Cl)c1 | 52.33
CCOc1ccccc1CNC(=O)Cn1ccc2c(C)nn(C)c2c1=O | 9.293
OCC1CCCN1c1cc(N2CCN(c3ccccn3)CC2)ncn1 (configuration not stated) | 0.3449
Cc1cccc(NC(=O)CN2C(=O)CC(C)(C)c3ccccc32)n1 | -2.777
CNCc1cc(F)ccc1Oc1ccc(Cl)cc1 | -7.892
O=C1c2cnc(N3CCCC3)nc2CN1C1CCS(=O)(=O)C1 (configuration not stated) | 9.039
Cl.Cn1nc(C2CCCN(Cc3cccs3)C2)c2nccnc21 (configuration not stated) | 1.565
Clc1cc(CN2CCCN3CCCC3C2)c2ncccc2c1 (configuration not stated) | 99
CCCC(=O)N1C[C@@H]2CCN(c3cnccn3)C[C@@H]2C1.O=C(O)C(F)(F)F | -8.378
Cc1nc(-c2ccc(F)cc2)cc(C2CCNCC2)n1 | -9.323
CN(Cc1cc2n(n1)CCNC2)Cc1n[nH]c2c1CCCCC2 | -10.71
COc1cc(C)c(-c2ccc(F)c3c2OC(CN)C3)cc1C (configuration not stated) | 51.67
c1ccc(CCN2CCCC2c2cncc(Nc3nncs3)n2)cc1 (configuration not stated) | 99.24
CCN1CCC(CNCc2c[nH]nc2C(C)(C)C)C1.Cl (configuration not stated) | 48.77
CCN1CCc2c(sc3c2C(=O)NC(/C=C\c2ccccc2)N3)C1 (configuration not stated) | -24.35
O=C(O)CC(O)(CC(=O)O)C(=O)O.c1ccc([C@@H]2CN(Cc3cccnc3)C[C@H]2c2cc[nH]n2)cc1 | -3.502
Cn1cc(N2CC3(CCN(CC4CCC4)CC3)OCC2=O)cn1.O=C(O)C(F)(F)F | 10.75
Cc1cccc(C(=O)N2CCn3cnc(COCC4CC4)c3C2)c1 | 29.98
CNc1ncc2c(n1)CN(CCc1ccc(F)cc1)C2=O | -20.93
Cc1cc(N2CCN(C(=O)[C@@H]3C[C@@H]4C=C[C@H]3C4)CC2)cc(C)n1 | -20.18
c1ccc(-c2cc(CN3CCCC(Cn4cncn4)C3)on2)cc1 (configuration not stated) | -1.952

Compound | Percent Effect [%]
c1ccc(-c2nnc(CN3C[C@@H]4CC[C@H](C3)N(CC3CCC3)C4)o2)cc1 | 64.4
CS(=O)(=O)N[C@@H]1CCO[C@]2(CCN(C(=O)c3cscn3)C2)C1 | -9.704
Cc1ccccc1OCC1CCCN(c2cc(N)nc(N)n2)C1 (configuration not stated) | 94.51
O=C(O)C(F)(F)F.O=C(O)C(F)(F)F.O=C1CC2(CCN(Cc3ccncc3)C2)CN1c1ccc2c(c1)OCO2 (configuration not stated) | -29.31
CN(C)CC(=O)N1CCc2sc(C(=O)N3CCOCC3)cc21 | 54.7
COCCNc1nc(C)nc2c1CCN(C[C@H]1CC[C@@H](N)CC1)CC2 | -33.02
Cc1nnc(CN(C)C2CCN(Cc3nc4ccccc4n3C)C2)o1 (configuration not stated) | 28.12
CCc1nnc(Nc2cccc(C3CCN(S(=O)(=O)N(C)C)CC3)n2)s1 | -4.928
CCc1nnc(CN(C)c2nc(C(C)C)nc3c2cnn3C)o1 | 106.1
CC(C)c1noc(CS(=O)(=O)CC(=O)NCC(F)(F)F)n1 | 45.89
O=C(O)C(F)(F)F.O=C1CO[C@@H]2CN(CC3CCOCC3)C[C@H]2N1CC1CC1 | -5.405
O=C(NC1CC1)[C@@H]1C[C@@H]2CCN(Cc3ccoc3)C[C@@H]2O1.O=C(O)C(F)(F)F | 49.9
Cc1cccc(CN2CC3(CCN(C(=O)N(C)C)CC3)OCC2=O)n1.O=C(O)C(F)(F)F | -24.23
Cc1nc(CN2C[C@@H]3CN(C(=O)C4CC4)C[C@@H]3C2=O)cs1.O=C(O)C(F)(F)F | -7.229
CNC(=O)C1Cn2ccnc2C2(CCN(Cc3cccc(C)n3)CC2)O1.O=C(O)C(F)(F)F (configuration not stated) | -1.384
CCC(=O)N1CCC2(CC1)CN(CCO)Cc1ccccc12.O=C(O)C(F)(F)F | -19.17
Cc1ccc(CCNc2ncnc3sc4c(c23)CCNC4)o1 | 98.95
c1cncc(O[C@H]2COCCN(Cc3c[nH]c4ccccc34)C2)c1 | 58.82
COCC(C)NC(=O)c1cn(C(C)(C)C)c2ncccc12 (configuration not stated) | -8.611
O=C(O)C(F)(F)F.O=C(O)C(F)(F)F.c1cnc(N2CCOC3(CCN(CC4CCCCC4)CC3)C2)nc1 | 13.11
Cc1cccc(CN2CCC3(CC2)NC(=O)CC3c2ccccc2)n1.O=C(O)C(F)(F)F (configuration not stated) | -4.61
COCC(=O)N1CCC(C)(c2cc(O)[nH]n2)CC1 | 53.15
CCN(CC)c1ccc(NS(=O)(=O)c2cncc(F)c2)cn1 | -17.45

Compound | Percent Effect [%]
COCC(=O)N1CC[C@H]2C[C@H](C)O[C@@H]2C1 | 3.806
Cl.c1nc(N2CCOCC2)sc1-c1cncn1CCCN1CCCCC1 | -3.925
COCCN1C(=O)CC(N2CCN(c3ccc(OC)cc3)CC2)C1=O (configuration not stated) | 70.99
CC(C)c1nn(C)cc1CNCc1ccnc(N(C)C)c1.Cl | -35.39
N#Cc1ncn(CC(=O)Cc2c(F)cccc2Cl)n1 | 85.52
Cc1noc(NCc2ccc(F)cc2)n1 | -14.89
COCC(=O)N1CC[C@H]2O[C@@H](C)C[C@H]2C1 | 64.99
CCc1nc(CN2CCCC(N(C)CCc3cccs3)C2)no1 (configuration not stated) | 22.05
CC1CCN(C(=O)[C@H]2CC[C@@H]3[C@@H](CCN3Cc3nccs3)O2)CC1.O=C(O)C(F)(F)F | -10.06
NC(=O)C1Cn2ccnc2C2(CCN(C(=O)NC3CCCC3)CC2)O1.O=C(O)C(F)(F)F (configuration not stated) | 2.522
Cc1ccc2c(c1)OCCCC2NCc1nccn1Cc1ccccc1 (configuration not stated) | 101.1
COCCn1ccc2ccc(C(=O)N3CCN(C(C)=O)CC3)cc21 | 4.647
CN(C)CCO[C@@H]1CC[C@H]2[C@H]1OCCN2C(=O)c1ccnnc1.O=C(O)C(F)(F)F | -33.17
Cc1nn(CC(=O)Nc2ccc(F)cc2)c(N)c1C#N | 51.75
O=C(O)C(F)(F)F.O[C@@H]1CCN(CC2CC2)[C@H]1Cc1ccccc1 | -16.02
NCCc1nc(N(Cc2nccs2)C2CC2)c2ccccc2n1 | -17.4
Cc1cc(NCc2cccc(C#N)c2)ccc1Br | -0.9935
COc1cc(N2CC[C@H]3O[C@@H](C(=O)NC4CCCC4)CC[C@H]32)ncn1.O=C(O)C(F)(F)F | -0.9791
Cc1ccc(C)c(-n2cc(CN3CC[C@@H](O)C3)c(-c3ccccc3)n2)c1 | 85.17
CSc1ncccc1C(=O)N1CCC2(CC1)OCCCC2O (configuration not stated) | 9.306
O=C(O)C(F)(F)F.O=C1COC2(CCN(C(=O)c3ccco3)CC2)CN1Cc1ccccn1 | -21.74
Cc1ccc(C2(CN3CCN(Cc4cn(C)nc4C)CC3)CC2)cc1.Cl | 5.814
Cc1ccc(C(=O)N2CCc3c(CN4CCCC4)nn(C)c3C2)cc1C.O=C(O)C(F)(F)F | -28.38

Compound | Percent Effect [%]
Cc1cccc(CNC(CN2CCN(C)CC2)c2ccccc2)c1 (configuration not stated) | -9.551
Cl.O=C(C1CCCCC1)N1C[C@H]2CNC[C@H]2C1 | -3.289
Cc1cc(C)n(CC2CCCN2CCS(=O)(=O)c2ccccc2)n1 (configuration not stated) | 25.73
O=C(C1=CCCC1)N1C[C@@H]2COC[C@]2(COc2cccnc2)C1 | 1.513
CNc1nc(C2CCCN2)nc2c1CCN(S(=O)(=O)C1CCCCC1)C2.Cl (configuration not stated) | 12.62
CN(C)CC(=O)N1CCc2sc(C(=O)N3CCN(C)CC3)cc21 | 17.23
CC(=O)N1[C@H](Cn2cncn2)C[C@@H]2CN(S(C)(=O)=O)CC[C@@H]21 | -11.62
Cl.NC(CC1CCCC1)c1ccccc1 (configuration not stated) | -17.85
CCOCCCn1c(NC(=O)c2cnn(C)c2)nc2ccccc21 | 44.67
CN(C)C(=O)C1OC2(CCNCC2)c2ccccc21.O=C(O)C(F)(F)F (configuration not stated) | -39.36
O=C(Cc1ccncc1)N1CCC2(CC1)CC(c1ccccc1)CO2.O=C(O)C(F)(F)F (configuration not stated) | 53.05
COc1ccc(-c2cnc3c(c2)CN(C2CC2)C(=O)CCN3)cc1 | 36.55
Cc1nc2cc(=O)[nH]n2c(C)c1CC(=O)NC(C)C | -0.1861
CC(=O)N1N=C(c2ccccc2)OC1C(=O)NCCc1ccc(O)cc1 (configuration not stated) | 53.53
O=S(=O)(NCCNc1cc(-n2cccn2)ncn1)c1cccs1 | -0.2009
Cc1ccc(N2CCC3(CCN(C(=O)N(C)C)CC3)CC2)nn1.O=C(O)C(F)(F)F | 0.5325
COc1ncccc1CNC1CCc2c(ccc(=O)n2C)C1.O=C(O)C(F)(F)F.O=C(O)C(F)(F)F (configuration not stated) | 17.68
CC(C)(C)OC(=O)N1CC(=O)N(Cc2ccco2)CC(O)C1 (configuration not stated) | 11.64
CS(=O)(=O)N1CCC2(CC1)COC(COc1ccccn1)C2.O=C(O)C(F)(F)F (configuration not stated) | -12.81
COc1nccnc1-c1cccc(-c2ccn(CC3COCCO3)n2)c1 (configuration not stated) | -10.15
COc1ccc(-c2cc(C3CCNCC3)ccn2)cc1.Cl | -16.31
CCCn1c(NCCc2ccccc2)nc2c(C)nn(C)c2c1=O | 22.06
CC(c1cccc(-c2nccn2CCc2ccccn2)c1)N(C)C (configuration not stated) | -27.93
